Measurements reported in paper PMC7862700, “An all-to-all approach to the identification of sequence-specific readers for epigenetic DNA modifications on cytosine”.

Experiments:
Experiment in all cases: DAPPL (digital affinity profiling via proximity ligation, sequencing); 10 mM Tris-HCl pH 7.5, 50 mM NaCl, 1 mM DTT, 4% glycerol, room temperature, 30 min; GST-TFs on glutathione beads, 16-mer random dsDNA library, 0.1% formaldehyde crosslink after washing; high values mean tight binding
FEV = target: T1, FEV (Homo sapiens, UniProt Q99581 1-238); settings: protein: recombinant; tags: N-terminal GST; dsDNA, one strand shown
T1 sequence: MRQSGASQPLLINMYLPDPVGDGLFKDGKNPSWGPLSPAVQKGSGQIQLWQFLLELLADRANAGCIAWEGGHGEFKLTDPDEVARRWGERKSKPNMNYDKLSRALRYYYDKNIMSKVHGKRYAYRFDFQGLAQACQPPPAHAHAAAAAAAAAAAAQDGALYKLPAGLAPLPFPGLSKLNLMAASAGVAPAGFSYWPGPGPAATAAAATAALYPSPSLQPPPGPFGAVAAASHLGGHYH
Summary of the method: (§1)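 Binding signal is each hexamer's read frequency for a factor divided by its frequency in the tag-only sample. The factors were GST-fused human transcription factors from yeast, captured on glutathione beads, DNA-barcoded and pooled with that sample. Pools were incubated with 200 nmole of a random double-stranded 16-mer DNA library in Tris/NaCl/DTT/glycerol buffer at room temperature for 30 min, then washed, crosslinked with 0.1% formaldehyde, proximity-ligated with BsaI/T4 ligase (1 h, 37 °C), PCR-amplified and sequenced on an Illumina NextSeq500.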

ETV5 = ETV5 (Homo sapiens, UniProt P41161 1-510); settings: protein: recombinant; tags: N-terminal GST; dsDNA, one strand shown
Sequence of ETV5 (P41161 whole entry): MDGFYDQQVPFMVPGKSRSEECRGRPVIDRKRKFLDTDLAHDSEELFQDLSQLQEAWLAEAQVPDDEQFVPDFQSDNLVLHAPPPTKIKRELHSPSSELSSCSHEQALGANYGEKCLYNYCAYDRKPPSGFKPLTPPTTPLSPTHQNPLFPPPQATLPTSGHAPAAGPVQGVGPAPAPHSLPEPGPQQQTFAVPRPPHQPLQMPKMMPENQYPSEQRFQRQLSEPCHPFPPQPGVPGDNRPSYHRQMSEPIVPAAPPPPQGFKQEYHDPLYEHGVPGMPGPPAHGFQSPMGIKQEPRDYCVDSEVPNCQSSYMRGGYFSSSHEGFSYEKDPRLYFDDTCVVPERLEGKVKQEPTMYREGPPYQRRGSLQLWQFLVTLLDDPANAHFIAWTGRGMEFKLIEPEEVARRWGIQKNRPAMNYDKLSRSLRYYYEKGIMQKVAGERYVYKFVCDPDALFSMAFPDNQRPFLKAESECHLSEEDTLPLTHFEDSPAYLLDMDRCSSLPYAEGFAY
Summary of the method: as §1

HSF1 = HSF1 (Homo sapiens, UniProt Q00613 1-529); settings: protein: recombinant; tags: N-terminal GST; chain copies: 3; dsDNA, one strand shown
Sequence of HSF1 (Q00613 whole entry): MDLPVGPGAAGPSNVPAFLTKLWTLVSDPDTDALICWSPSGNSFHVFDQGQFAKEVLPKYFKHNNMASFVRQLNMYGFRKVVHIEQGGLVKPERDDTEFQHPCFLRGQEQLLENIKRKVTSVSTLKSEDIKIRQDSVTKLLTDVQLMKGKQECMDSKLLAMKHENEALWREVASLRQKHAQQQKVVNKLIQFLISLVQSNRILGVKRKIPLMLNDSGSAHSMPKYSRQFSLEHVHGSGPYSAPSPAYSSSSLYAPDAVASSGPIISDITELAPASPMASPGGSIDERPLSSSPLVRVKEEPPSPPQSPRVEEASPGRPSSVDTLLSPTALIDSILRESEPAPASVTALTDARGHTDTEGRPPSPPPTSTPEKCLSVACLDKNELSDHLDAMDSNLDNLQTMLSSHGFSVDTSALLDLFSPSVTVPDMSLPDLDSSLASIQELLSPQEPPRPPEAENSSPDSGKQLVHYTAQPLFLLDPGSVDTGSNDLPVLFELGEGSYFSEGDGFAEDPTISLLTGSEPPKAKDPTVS
Summary of the method: as §1

SPIC = target: T2, SPIC (Homo sapiens, UniProt Q8N5J4 1-248); settings: protein: recombinant; tags: N-terminal GST; dsDNA, one strand shown
T2 sequence: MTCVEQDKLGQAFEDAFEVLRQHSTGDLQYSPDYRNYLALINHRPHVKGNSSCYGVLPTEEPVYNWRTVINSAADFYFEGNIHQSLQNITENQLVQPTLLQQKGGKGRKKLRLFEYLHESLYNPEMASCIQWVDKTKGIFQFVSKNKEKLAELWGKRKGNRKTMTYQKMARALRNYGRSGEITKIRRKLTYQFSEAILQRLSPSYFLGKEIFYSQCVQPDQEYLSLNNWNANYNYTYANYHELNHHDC
Summary of the method: as §1

ELF4 = ELF4 (Homo sapiens, UniProt Q99607 1-663); settings: protein: recombinant; tags: N-terminal GST; dsDNA, one strand shown
Sequence of ELF4 (Q99607 whole entry): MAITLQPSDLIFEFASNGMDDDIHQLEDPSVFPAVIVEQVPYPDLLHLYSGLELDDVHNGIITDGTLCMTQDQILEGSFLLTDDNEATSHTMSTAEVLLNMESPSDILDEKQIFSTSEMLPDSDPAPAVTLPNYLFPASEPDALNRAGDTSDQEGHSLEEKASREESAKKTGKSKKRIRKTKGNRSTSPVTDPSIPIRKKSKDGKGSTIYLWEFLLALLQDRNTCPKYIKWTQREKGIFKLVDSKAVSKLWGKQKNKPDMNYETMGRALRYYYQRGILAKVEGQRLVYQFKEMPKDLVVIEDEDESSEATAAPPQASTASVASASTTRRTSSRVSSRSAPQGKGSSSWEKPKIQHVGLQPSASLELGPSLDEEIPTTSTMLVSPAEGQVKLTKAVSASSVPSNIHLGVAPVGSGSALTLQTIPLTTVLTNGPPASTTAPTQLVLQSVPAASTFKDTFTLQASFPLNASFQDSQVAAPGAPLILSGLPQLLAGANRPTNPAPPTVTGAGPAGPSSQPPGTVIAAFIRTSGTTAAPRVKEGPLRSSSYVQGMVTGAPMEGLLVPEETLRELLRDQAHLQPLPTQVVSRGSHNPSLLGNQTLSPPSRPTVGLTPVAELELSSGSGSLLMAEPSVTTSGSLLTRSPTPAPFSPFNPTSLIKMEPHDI
Summary of the method: as §1

ELK4 = target: T3, ELK4 (Homo sapiens, UniProt P28324-2 1-405); settings: protein: recombinant; tags: N-terminal GST; dsDNA, one strand shown
T3 sequence: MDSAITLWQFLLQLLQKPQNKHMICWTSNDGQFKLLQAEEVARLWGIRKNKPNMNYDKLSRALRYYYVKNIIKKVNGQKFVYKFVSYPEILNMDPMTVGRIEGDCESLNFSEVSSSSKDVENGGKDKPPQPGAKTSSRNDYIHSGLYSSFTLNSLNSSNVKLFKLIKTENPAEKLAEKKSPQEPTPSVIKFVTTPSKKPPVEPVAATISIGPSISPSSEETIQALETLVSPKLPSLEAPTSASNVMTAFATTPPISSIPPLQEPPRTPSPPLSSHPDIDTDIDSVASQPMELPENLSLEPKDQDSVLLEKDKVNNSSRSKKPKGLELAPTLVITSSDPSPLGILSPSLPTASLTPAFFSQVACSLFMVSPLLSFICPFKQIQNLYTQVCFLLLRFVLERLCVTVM
Summary of the method: as §1

ETV2 = target: T4, ETV2 (Homo sapiens, UniProt O00321 1-342); settings: protein: recombinant; tags: N-terminal GST; dsDNA, one strand shown
T4 sequence: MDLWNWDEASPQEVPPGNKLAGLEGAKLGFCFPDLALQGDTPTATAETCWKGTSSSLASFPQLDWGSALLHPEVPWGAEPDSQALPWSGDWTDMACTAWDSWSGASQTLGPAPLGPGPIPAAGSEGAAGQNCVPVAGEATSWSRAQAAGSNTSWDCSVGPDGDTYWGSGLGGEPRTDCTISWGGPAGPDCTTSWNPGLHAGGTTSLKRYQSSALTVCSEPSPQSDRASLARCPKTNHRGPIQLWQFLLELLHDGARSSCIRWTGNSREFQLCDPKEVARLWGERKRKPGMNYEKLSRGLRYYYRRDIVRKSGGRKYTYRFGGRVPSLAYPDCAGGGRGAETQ
Summary of the method: as §1

ELF3 = target: T5, ELF3 (Homo sapiens, UniProt P78545 1-371); settings: protein: recombinant; tags: N-terminal GST; dsDNA, one strand shown
T5 sequence: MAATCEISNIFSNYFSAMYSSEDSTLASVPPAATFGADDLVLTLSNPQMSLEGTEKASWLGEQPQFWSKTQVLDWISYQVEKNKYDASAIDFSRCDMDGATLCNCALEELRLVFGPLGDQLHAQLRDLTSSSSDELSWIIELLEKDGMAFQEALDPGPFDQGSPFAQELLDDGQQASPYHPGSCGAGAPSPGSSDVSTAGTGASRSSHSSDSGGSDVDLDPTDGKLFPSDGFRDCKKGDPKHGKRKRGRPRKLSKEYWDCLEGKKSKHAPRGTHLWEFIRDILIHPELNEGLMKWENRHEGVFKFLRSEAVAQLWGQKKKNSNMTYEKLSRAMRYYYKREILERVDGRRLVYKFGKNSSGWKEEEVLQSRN
Summary of the method: as §1

CRX = CRX (Homo sapiens, UniProt O43186 1-299); settings: protein: recombinant; tags: N-terminal GST; dsDNA, one strand shown
Sequence of CRX (O43186 whole entry): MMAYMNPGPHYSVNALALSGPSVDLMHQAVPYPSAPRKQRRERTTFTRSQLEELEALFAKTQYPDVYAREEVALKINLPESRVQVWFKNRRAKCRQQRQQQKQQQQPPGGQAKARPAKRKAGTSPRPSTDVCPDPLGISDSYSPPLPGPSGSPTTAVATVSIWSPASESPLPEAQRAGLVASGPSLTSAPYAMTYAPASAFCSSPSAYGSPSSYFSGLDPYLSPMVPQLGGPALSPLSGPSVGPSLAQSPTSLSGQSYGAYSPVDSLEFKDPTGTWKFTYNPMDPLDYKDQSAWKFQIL
Summary of the method: as §1

ETV1 = ETV1 (Homo sapiens, UniProt P50549 1-477); settings: protein: recombinant; tags: N-terminal GST; dsDNA, one strand shown
Sequence of ETV1 (P50549 whole entry): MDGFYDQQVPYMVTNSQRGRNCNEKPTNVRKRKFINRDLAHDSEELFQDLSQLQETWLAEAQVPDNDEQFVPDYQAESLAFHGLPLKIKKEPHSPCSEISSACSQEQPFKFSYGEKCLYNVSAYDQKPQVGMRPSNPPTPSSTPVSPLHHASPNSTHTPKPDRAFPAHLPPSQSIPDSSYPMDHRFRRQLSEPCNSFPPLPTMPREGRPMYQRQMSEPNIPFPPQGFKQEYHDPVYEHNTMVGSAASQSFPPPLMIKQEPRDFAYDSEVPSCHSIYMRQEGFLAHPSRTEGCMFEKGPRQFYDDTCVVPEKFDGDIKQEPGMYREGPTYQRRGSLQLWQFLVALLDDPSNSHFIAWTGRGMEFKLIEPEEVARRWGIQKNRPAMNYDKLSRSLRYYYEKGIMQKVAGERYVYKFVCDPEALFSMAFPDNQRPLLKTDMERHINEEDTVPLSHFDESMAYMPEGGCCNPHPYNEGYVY
Summary of the method: as §1

ERF = target: T6, ERF (Homo sapiens, UniProt P50548 1-548); settings: protein: recombinant; tags: N-terminal GST; dsDNA, one strand shown
T6 sequence: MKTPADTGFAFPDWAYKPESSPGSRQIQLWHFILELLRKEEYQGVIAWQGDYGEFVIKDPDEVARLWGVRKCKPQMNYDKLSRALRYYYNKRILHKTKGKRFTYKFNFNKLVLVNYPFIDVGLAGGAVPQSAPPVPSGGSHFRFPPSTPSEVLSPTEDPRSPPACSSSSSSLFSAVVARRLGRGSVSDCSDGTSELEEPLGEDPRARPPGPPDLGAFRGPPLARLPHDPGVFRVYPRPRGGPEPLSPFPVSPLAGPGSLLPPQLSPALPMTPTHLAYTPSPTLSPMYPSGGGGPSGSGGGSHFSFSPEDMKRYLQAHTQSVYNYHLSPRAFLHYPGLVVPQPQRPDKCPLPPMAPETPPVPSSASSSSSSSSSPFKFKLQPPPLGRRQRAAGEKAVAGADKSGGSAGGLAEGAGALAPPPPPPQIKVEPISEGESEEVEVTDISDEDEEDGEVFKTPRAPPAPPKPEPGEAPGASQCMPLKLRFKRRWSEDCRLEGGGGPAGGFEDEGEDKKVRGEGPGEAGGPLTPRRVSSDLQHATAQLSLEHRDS
Summary of the method: as §1

ETV3L = target: T7, ETV3L (Homo sapiens, UniProt Q6ZN32 1-361); settings: protein: recombinant; tags: N-terminal GST; dsDNA, one strand shown
T7 sequence: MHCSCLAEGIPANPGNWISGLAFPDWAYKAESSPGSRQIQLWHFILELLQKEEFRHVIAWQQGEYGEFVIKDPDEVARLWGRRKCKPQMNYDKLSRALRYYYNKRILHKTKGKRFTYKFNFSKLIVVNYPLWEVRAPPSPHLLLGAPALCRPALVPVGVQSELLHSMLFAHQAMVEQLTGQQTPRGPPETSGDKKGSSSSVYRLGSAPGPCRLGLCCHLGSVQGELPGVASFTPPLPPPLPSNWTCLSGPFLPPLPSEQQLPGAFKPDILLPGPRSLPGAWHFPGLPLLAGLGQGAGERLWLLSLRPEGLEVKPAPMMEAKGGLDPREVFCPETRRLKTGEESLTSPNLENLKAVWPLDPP
Summary of the method: as §1

ETS2 = target: T8, ETS2 (Homo sapiens, UniProt P15036 1-469); settings: protein: recombinant; tags: N-terminal GST; dsDNA, one strand shown
T8 sequence: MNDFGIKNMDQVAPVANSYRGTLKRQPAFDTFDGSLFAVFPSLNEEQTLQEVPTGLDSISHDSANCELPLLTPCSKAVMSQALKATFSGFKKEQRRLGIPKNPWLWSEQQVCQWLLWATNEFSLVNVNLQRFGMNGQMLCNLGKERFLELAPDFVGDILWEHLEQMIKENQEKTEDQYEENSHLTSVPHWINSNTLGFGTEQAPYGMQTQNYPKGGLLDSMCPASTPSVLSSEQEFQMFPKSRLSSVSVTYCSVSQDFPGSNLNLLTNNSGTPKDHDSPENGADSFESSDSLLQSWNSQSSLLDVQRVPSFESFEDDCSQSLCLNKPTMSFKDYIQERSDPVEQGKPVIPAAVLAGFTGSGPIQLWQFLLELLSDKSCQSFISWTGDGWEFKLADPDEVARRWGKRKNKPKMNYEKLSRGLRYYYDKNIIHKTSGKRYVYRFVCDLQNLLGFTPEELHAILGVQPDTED
Summary of the method: as §1

SPDEF = target: T9, SPDEF (Homo sapiens, UniProt O95238 1-335); settings: protein: recombinant; tags: N-terminal GST; dsDNA, one strand shown
T9 sequence: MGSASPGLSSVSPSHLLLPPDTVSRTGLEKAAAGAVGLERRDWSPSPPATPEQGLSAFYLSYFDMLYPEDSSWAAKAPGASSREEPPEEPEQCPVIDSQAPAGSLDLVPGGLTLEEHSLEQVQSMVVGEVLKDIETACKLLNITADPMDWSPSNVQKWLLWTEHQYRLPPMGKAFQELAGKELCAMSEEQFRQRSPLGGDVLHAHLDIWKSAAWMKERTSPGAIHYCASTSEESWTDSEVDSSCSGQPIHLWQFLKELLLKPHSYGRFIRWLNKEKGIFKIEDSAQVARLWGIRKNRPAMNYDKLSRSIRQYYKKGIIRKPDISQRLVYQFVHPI
Summary of the method: as §1

ETV7 = target: T10, ETV7 (Homo sapiens, UniProt Q9Y603 1-341); settings: protein: recombinant; tags: N-terminal GST; dsDNA, one strand shown
T10 sequence: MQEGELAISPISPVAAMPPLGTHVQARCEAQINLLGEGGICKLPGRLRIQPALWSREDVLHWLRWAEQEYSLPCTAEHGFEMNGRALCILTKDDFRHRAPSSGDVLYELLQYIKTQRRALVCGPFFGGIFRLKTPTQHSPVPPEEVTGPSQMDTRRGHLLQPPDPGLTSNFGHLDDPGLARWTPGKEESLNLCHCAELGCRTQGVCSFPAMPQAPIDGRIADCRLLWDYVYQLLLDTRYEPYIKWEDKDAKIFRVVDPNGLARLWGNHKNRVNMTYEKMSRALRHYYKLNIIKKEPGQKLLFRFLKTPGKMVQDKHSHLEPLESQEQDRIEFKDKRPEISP
Summary of the method: as §1

ELF5 = target: T11, ELF5 (Homo sapiens, UniProt Q9UKW6-2 1-255); settings: protein: recombinant; tags: N-terminal GST; dsDNA, one strand shown
T11 sequence: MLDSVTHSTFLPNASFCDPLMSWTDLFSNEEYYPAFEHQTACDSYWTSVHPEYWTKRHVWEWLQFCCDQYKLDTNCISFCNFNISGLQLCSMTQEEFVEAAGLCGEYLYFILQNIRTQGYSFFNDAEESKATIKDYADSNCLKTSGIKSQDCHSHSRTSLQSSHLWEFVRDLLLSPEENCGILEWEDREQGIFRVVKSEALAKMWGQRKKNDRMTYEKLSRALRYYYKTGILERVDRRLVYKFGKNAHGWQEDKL
Summary of the method: as §1

ETV3 = target: T12, ETV3 (Homo sapiens, UniProt P41162-2 1-143); settings: protein: recombinant; tags: N-terminal GST; dsDNA, one strand shown
T12 sequence: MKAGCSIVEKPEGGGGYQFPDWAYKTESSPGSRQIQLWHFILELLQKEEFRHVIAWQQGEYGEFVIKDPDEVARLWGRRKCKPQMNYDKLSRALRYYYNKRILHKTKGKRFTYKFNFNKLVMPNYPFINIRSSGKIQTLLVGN
Summary of the method: as §1

ETV6 = ETV6 (Homo sapiens, UniProt P41212 1-452); settings: protein: recombinant; tags: N-terminal GST; dsDNA, one strand shown
Sequence of ETV6 (P41212 whole entry): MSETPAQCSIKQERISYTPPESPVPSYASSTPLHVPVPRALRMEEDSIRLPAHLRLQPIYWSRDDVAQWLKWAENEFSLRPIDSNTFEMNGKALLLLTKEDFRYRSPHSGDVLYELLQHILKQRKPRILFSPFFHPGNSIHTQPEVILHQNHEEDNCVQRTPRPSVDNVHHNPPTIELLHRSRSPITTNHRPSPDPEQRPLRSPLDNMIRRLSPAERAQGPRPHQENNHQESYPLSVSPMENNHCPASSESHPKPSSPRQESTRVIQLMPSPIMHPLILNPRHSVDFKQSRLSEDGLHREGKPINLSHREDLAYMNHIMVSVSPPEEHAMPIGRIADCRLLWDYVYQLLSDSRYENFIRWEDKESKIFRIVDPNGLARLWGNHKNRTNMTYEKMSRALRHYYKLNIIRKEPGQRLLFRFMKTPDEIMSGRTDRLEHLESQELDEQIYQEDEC
Summary of the method: as §1

CTACCG
binding signal (FEV): 1.7 fold enrichment (6-mer frequency, TF over GST control)
binding signal (ETV5): 1.64 fold enrichment (6-mer frequency, TF over GST control)
binding signal (HSF1): 1.16 fold enrichment (6-mer frequency, TF over GST control)
binding signal (SPIC): 1.62 fold enrichment (6-mer frequency, TF over GST control)
binding signal (ELF4): 1.59 fold enrichment (6-mer frequency, TF over GST control)
binding signal (ELK4): 1.38 fold enrichment (6-mer frequency, TF over GST control)
binding signal (ETV2): 1.47 fold enrichment (6-mer frequency, TF over GST control)
binding signal (ELF3): 1.67 fold enrichment (6-mer frequency, TF over GST control)
binding signal (CRX): 1.02 fold enrichment (6-mer frequency, TF over GST control)
binding signal (ETV1): 1.62 fold enrichment (6-mer frequency, TF over GST control)
binding signal (ERF): 1.62 fold enrichment (6-mer frequency, TF over GST control)
binding signal (ETV3L): 1.69 fold enrichment (6-mer frequency, TF over GST control)
binding signal (ETS2): 1.63 fold enrichment (6-mer frequency, TF over GST control)
binding signal (SPDEF): 1.63 fold enrichment (6-mer frequency, TF over GST control)
binding signal (ETV7): 1.54 fold enrichment (6-mer frequency, TF over GST control)
binding signal (ELF5): 1.64 fold enrichment (6-mer frequency, TF over GST control)
binding signal (ETV3): 1.58 fold enrichment (6-mer frequency, TF over GST control)
binding signal (ETV6): 1.53 fold enrichment (6-mer frequency, TF over GST control)
